# In the library only some 5% were active in any assay of this set; here they are far more common.
# HCMV inh: inhibitors of human cytomegalovirus | HFF cells, HCMV-luciferase reporter, 72 h; stronger effect = lower value | activity change, negative = inhibition, % at 57.5 µM | 4.5% of 410,000 active; in the data active means activity change below about -60%; inconclusive means no clear call, values can overlap the other calls; inactive means above about -39%
#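 Human foreskin fibroblasts infected with luciferase-reporter HCMV at MOI 1 PFU/cell, compounds at two doses. Luciferase measured 72 h post infection; normalized to buffer-only basal and Salinomycin (10uM) controls.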
# LmPK inh: inhibitors of Leishmania mexicana pyruvate kinase; Q27686; purified LmPK, Kinase-Glo ATP luminescence, 1 h; Potency, µM (top dose mostly 57.5 µM), for the others: top-dose activity change, negative = inhibition, hits mostly inhibitors; 0.37% of 290,000 active; further: potency means the concentration at half of the fitted maximal effect
# Target sequence (Q27686 whole entry, looked up): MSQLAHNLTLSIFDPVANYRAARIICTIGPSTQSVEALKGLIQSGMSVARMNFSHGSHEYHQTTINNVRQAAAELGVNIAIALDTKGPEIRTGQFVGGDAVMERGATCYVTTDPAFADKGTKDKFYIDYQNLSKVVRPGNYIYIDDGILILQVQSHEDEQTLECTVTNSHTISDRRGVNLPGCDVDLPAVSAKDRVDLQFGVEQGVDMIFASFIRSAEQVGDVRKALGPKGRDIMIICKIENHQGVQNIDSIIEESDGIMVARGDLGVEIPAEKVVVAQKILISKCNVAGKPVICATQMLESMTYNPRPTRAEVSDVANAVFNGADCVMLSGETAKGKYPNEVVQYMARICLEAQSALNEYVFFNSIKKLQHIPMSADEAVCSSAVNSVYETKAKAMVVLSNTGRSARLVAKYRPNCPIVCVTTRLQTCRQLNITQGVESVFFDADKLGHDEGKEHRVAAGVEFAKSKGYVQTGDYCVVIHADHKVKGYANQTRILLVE
#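 Kinase-Glo luminescence read after 1 h RT reaction of 0.1 nM LmPK with 0.5 mM PEP and 0.1 mM ADP. Activity scaled between uninhibited and enzyme-free controls.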
# Vaccinia mCherry: inhibitors of vaccinia virus infection (mCherry reporter signal) | Vaccinia virus mCherry reporter infection, fluorescence | Potency, µM (top dose mostly 36.5 µM), inactives show top-dose activity change, negative = inhibition, actives largely listed as inhibitors | 0.63% of 310,000 active; calls by dose curve; tested in A549 cells; further: potency means the concentration at half of the fitted maximal effect; nearly all actives have a fitted effect of over 35% in size
# TbPYK inhibitor: T. brucei pyruvate kinase inhibition | AID 624173 | 0.12% of 410,000 active | TbPYK enzyme, Kinase-Glo Plus ATP luminescence, 45 min | Potency, µM (highest dose often 76.8 µM), for the others: at the highest dose activity, negative = inhibition, actives largely listed as inhibitors | Q57TT1; further: potency means the concentration at half of the fitted maximal effect; nearly all actives have a fitted effect of over 50% in size
#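 Enzyme and substrate buffer are dispensed first and compound is pin-transferred. ADP at 130 uM final then starts the reaction, which runs 45 min at room temperature. Detection reagent is added for 10 min before luminescence is imaged.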
# Vaccinia Venus: vaccinia inhibition (Venus reporter). Vaccinia virus Venus reporter expression, fluorescence. Potency, µM (titrated, usually from 36.5 µM), for inactives: top-dose activity change, negative = inhibition, actives largely listed as inhibitors. 0.46% of 330,000 active; calls by dose curve; tested in A549 cells; further: potency means the concentration at half of the fitted maximal effect; nearly all actives have a fitted effect of over 30% in size
# Active calls of the source: *; i = inactive; ? = inconclusive; · = no result shown; [ ] = dose if it differs, or a comment. Unless noted, the call rests on the fitted dose curve; in most records, active means well fitted curve in the direction sought with a large enough effect; inconclusive means small, poorly fitted or top-dose-only effect, or another doubt; inactive means no such curve, though single readings can be large; an effect the other way counts as inactive or inconclusive. On the % scale 0 is the no-effect control and ±100 the full control effect.
SMILES,HCMV inh,LmPK inh,Vaccinia mCherry,TbPYK inhibitor,Vaccinia Venus
O=C(CCN1C(=O)C2C3C=CC(C3)C2C1=O)Nc1nccs1 (stereo not given),-69.0*,5.0%,-3.3%,-10.8%,-8.3%
COc1ccc(CCNC(=O)C(C)n2nc(C)c3c(C)n(-c4ccc(C)cc4)nc3c2=O)c(OC)c1 (stereo not given),-98.0*,-3.6%,?,-7.8%,?
CCN(CC)CCNc1cc(C)nc2c1C(=O)C(=O)C=C2N1CCCCC1,-98.0*,?,·,0.8%,·
Cc1cc(C(C)(C)CC(C)(C)C)ccc1OCCOCC[N+](C)(C)Cc1ccccc1,-94.4*,·,10µM*,-8.9%,10µM*
COCCNc1nc(NCc2ccccc2OC)c2sccc2n1,?,·,?,2.5%,-18.4%
NC(=O)c1cc2cc(Br)ccc2oc1=NCc1ccccc1,-15.6,1.6%,·,-1.3%,?
COc1cccc(-c2ccc3nnc(SCC(=O)N4CCOCC4)n3n2)c1,19.3,·,-13.5%,-5.2%,-25.6%
CSC1SCC2C(=O)N(C)C(C(C)C)C(=O)OCC(NC(=O)c3cnc4ccccc4n3)C(=O)NC(C)C(=O)N(C)C1C(=O)N(C)C(C(C)C)C(=O)OCC(NC(=O)c1cnc3ccccc3n1)C(=O)NC(C)C(=O)N2C (stereo not given),-98.9*,·,?,-11.6%,0.0035µM*
Cc1ccc(OCC(=O)N2CCN(c3nnc(-c4ccc(C)cc4)c4ccccc34)CC2)cc1,-98.7*,1.5%,·,-21.2%,·
COc1ccc2c(c1)[C@H]1[C@H](CO2)[C@H](c2ccccc2)[C@]2(C)C(=O)Nc3cc(Cl)ccc3C(=O)N12,·,·,-9.3%,5.8%,?
O=C(Nc1c2c(nn1-c1ccccc1)CS(=O)(=O)C2)c1ccc2c(c1)OCO2,43.2,-3.8%,i,-6.4%,-10.9%
O=C(CCC(=O)N1CCSc2ccccc21)NCc1ccccc1Cl,-61.9*,·,-8.1%,-1.7%,-11.8%
CC(=O)c1ccc(N2CCN(c3ncnc4c3cnn4C)CC2)cc1,13.3,·,-17.8%,-4.4%,-9.4%
O=C(Nc1ccc(F)cc1)c1cccnc1NCCc1ccccc1,-29.4,5.5%,-23.6%,2.3%,-10.1%
O=C(Nc1ccccc1)OC[C@@H]1C=CS(=O)(=O)N1Cc1ccc(Br)cc1,-100.9*,·,26.6%,-3.0%,-15.2%
COc1ccc(/C=N/n2c(-c3n[nH]c4c3CCC4)n[nH]c2=S)c(OC)c1OC,-25.4,-8.2%,·,-38.3%,·
Cc1cnc(C(=O)Nc2c(-c3ccccc3)[nH][nH]c2=O)cn1,-10.2,·,-15.6%,·,-12.5%
Cc1cc(NC(=O)CCC(=O)N(c2ccccc2)C2(C(=O)NC3CCCCC3)CCCC2)no1,-76.5*,2.1%,-16.1%,-2.3%,?
N#CCSc1nc2c(cc1C#N)CCCCCC2,-68.2*,-1.6%,-26.9%,-0.4%,-17.4%
COc1ccc(Cn2c(O)c(C=Nc3ccc(O)cc3)c3ccccc3c2=O)cc1,?,0.2%,-17.5%,3.4%,-27.2%
CC(C)Oc1ccc(C(=O)Nc2ccc3c(c2)CCCN3C(=O)c2cccs2)cc1,-89.3*,·,?,3.4%,?
Nc1ncnc(Nc2ccc(Cl)cc2)n1,·,·,·,-2.3%,·
Cc1nc(C)c(-c2ccc(SCC(=O)Nc3ccc(Br)cc3)nn2)s1,-68.9*,·,-27.3%,0.7%,-27.6%
Cc1ccc(-c2csc3nc4c5ccccc5c(NCCCN(C)C)nn4c(=O)c23)cc1,-99.0*,-4.2%,·,-2.3%,·
COc1ccc(NC(=S)NCc2cccnc2)cc1,-2.1,-1.2%,-14.8%,1.6%,4.5%
SMILES,HCMV inh,LmPK inh,Vaccinia mCherry,TbPYK inhibitor,Vaccinia Venus
C/C=C/c1ccc(OCC(O)CN(C)Cc2ccc(SC)cc2)c(OC)c1 (stereo not given),-101.9*,-6.3%,·,-15.7%,·
Fc1ccc(Br)cc1/C=N/N1CCN(c2ccccc2)CC1,25.3,6.9%,·,-2.4%,·
C/C(=N/NS(=O)(=O)c1ccc(C)cc1C)c1c[nH]c2ccccc12,?,0.1%,5.01µM*,-12.2%,-24.0%
CN(C)c1ccc(N/C=C/C(=O)c2ccc(F)cc2)cc1,·,14.1µM*,·,?,·
CC1(C)CC(=O)C=C(c2ccc(-c3cnc4ccccc4c3)cc2)C1=O,-71.3*,·,-23.9%,-4.8%,?
CSc1nc2cc(C)nn2c(-c2ccc(C(C)(C)C)cc2)c1C#N,11.0,2.7%,-14.7%,0.1%,-8.6%
O=C(Nc1ccc2ccccc2c1)c1cn(-c2ccccc2)nc1-c1cccs1,-60.1*,2.7%,·,-8.6%,·
O=C(Nc1ccc(Cl)cc1N1CCOCC1)C1CCCO1 (stereo not given),-10.0,-4.8%,-13.3%,1.8%,-1.3%
COCCn1c(C23CC4CC(CC(C4)C2)C3)n[nH]c1=S,-26.3,-26.7%,·,7.94µM*,12.4%
O=C(C#Cc1cccc([N+](=O)[O-])c1)c1ccccc1,·,-2.1%,·,·,·
COc1ccc(C)cc1S(=O)(=O)N1CCN(C(=O)c2ncoc2-c2ccccc2C)CC1,-15.3,4.1%,-16.6%,6.1%,-0.3%
O=S(=O)(NC1CCCC1)c1ccc(S(=O)(=O)N2CCc3ccccc32)cc1,-98.5*,7.5%,?,1.5%,?
CN1/C(=C\C(=O)c2cccs2)Sc2ccccc21,218.8,11.2µM*,·,-17.4%,-29.0%
Cc1cc(OCC(=O)N(C)c2ccccc2)cc2c1C(=O)CC(C)(C)O2,25.3,3.0%,i,2.1%,1.0%
Cc1ccccc1Sc1ccc([N+](=O)[O-])cn1,-1.9,·,·,-1.0%,·
O=C(N/N=C/C(Br)=C\c1ccccc1)c1ccc2nc[nH]c2c1,-75.9*,-1.8%,-27.7%,-7.0%,-23.6%
C[C@H]1CN([C@@H](C)CO)S(=O)(=O)c2ccc(Br)cc2O[C@H]1CN(C)Cc1ccccc1,11.5,·,-10.0%,-10.9%,-9.3%
CCN1CCN(c2c(Cl)cccc2NC(=O)c2ccc([N+](=O)[O-])o2)CC1,-97.3*,·,·,·,·
Nc1ccc(-c2cc3ccccc3[nH]2)cc1,·,·,-19.1%,·,-9.3%
CC1Sc2ccc(S(=O)(=O)N3CCC(C(=O)NCc4ccc(Cl)cc4)CC3)cc2NC1=O (stereo not given),-25.8,1.9%,-15.9%,0.1%,-15.5%
CCN(CC)c1ccc(S(=O)(=O)N2CCOCC2)cc1NC(=O)Cn1nc(C)c([N+](=O)[O-])c1C,0.0,·,·,1.3%,·
O=C(/C=C/c1cccc(F)c1)NC1CCN(Cc2ccccc2)CC1,-63.4*,7.7%,-10.1%,2.8%,-13.7%
Fc1ccc(OCCOCCNCC2CCCO2)cc1 (stereo not given),-6.3,-0.9%,-9.1%,-8.4%,2.7%
CCOC(=O)C1CCCN(C(c2ccccn2)c2c(C)[nH]c3ccccc23)C1 (stereo not given),-86.7*,13.8%,i,-0.4%,0.7%
CCCCCCC(C)OC(=O)COc1ccc(Cl)cc1Cl (stereo not given),·,·,i,·,-18.1%
COc1ccc(CCNC(=O)COc2cccc3c2OC(C)(C)C3)cc1OC,-9.3,·,i,-4.1%,-6.6%
O=C(Nc1ccc(Br)cc1)c1cccc(S(=O)(=O)N2CCc3ccccc32)c1,-61.2*,·,?,-1.4%,-21.5%

# Screening results (PubChem)
